Results on 40 compounds are retold here after PubChem BioAssay (Tox21).

“And” between values parts separate entries of the source, which are not always exact repeats. Equal entries are not always repeated. Results filed as inconclusive are left out. The source made the active and inactive calls. Calls come from the whole dose curve; as a rule, active = well fitted cell-killing curve with a large enough effect in the repeat runs; inconclusive = weak or mixed curves, or effect the other way; inactive = no such curve, though single readings can be large or run the other way. Starred links: 1 amine or outer side, 2 acyl side, 3 side chain; linkers in the order of their positions; H or OH if unused. Positions of bridges follow the written chain, without caps; N, C: chain ends. Non-standard residues stand in square brackets, D forms with d. Residues, ends and D or L forms follow the SMILES beside them. Chains are numbered I, II in the order given. Actinocin(9to1) = Cc1c2oc3c(C)ccc(C(=O)[*:1])c3nc-2c(C(=O)[*:2])c(N)c1=O; NMeV = CN[C@H](C(=O)O)C(C)C; Sar = CNCC(=O)O
% is set by controls: 0 for no effect and ±100 for the full control effect; potency is the fitted concentration of half-maximal effect.

A short description of the test: qHTS assay to identify small molecule agonists of the RXR signaling pathway - cell viability counter screen (AID 1159529). Note: nearly all actives have a fitted effect of over 50% in size. Conditions: RXR-alpha-bla HEK293T viability, CellTiter-Glo, 16 h; series mostly up to 76.8 µM; activity change, negative = cytotoxicity: at the top concentration. The text has this: National Center for Advancing Translational Sciences [NCATS]
NIH Chemical Genomics Center [NCGC]
U.S. Environmental Protection Agency [EPA]
National Institutes of Environmental Health Sciences [NIEHS]
National Toxicology Program [NTP]
U.S. Food and Drug Administration [FDA]
The Retinoid X receptor (RXR), a nuclear hormone receptor expressed in liver, spleen, placenta, epidermis, central nervous system. These receptors are able to form homo and heterodimers with other nuclear receptors and due to this heterodimerizing ability, RXR functions as master regulators producing diverse physiological effects. Three subtypes of RXR exist; alpha, beta and gamma. Retinoid X receptor alpha (RXR-alpha) has potential roles in metabolic signaling pathways, skin alopecia, dermal cysts, cardiac development, insulin sensitization etc. Therefore screening environmental chemicals on RXR-alpha signaling can be used for the studies focused on such therapeutic applications. For quantification of RXR-alpha ligands signaling, GeneBLAzer RXR alpha-UAS-bla HEK 293T (Life Technologies, Carlsbad, CA) cells containing a beta-lactamase reporter-gene under control of Retinoid X receptor-alpha response element were used to screen Tox21 10K library. The cytotoxicity of the Tox21 compound library against the RXR-alpha HEK 293T cell line was tested in parallel by measuring cell viability using CellTiter-Glo assay (Promega Corporation, Madison, WI) in the same wells.
Tox21 Assay Protocol Summary:
RXR-alpha HEK 293T cells were dispensed at 2,000 cells/6 uL of assay medium containing 2% charcoal-stripped FBS using a Multidrop Combi (ThermoFisher Scientific, Waltham, MA) dispenser. The assay was performed in black wall/clear-bottom 1536-well plates (Greiner Bio-One North America Inc. Monroe, NC). Tetraoctyl ammonium bromide was used as a positive control in the cytotoxicity screen. After the assay plates were incubated at 37 C and 5% CO2 for 5 hr, 23 nL of compounds dissolved in DMSO, positive control or DMSO only were transferred to the assay plate by a Pintool station (Kalypsys, San Diego, CA). The assay plates were incubated at 37 C and 5% CO2 for 16 hr. One uL of LiveBLAzer B/G FRET substrate (Life Technologies) was added using a Flying Reagent Dispenser (FRD) (Aurora Discovery, San Diego, CA) and the plates were incubated at room temperature for 2 hr. Fluorescence intensity (405 nm excitation, 460/530 nm emission) was measured using an Envision plate reader (PerkinElmer, Shelton, CT). For cytotoxicity, 4 uL/well of CellTiter-Glo reagent was added into the assay plates using an FRD. After 30 min incubation at room temperature, the luminescence intensity was measured using a ViewLux plate reader (PerkinElmer).
(Quantitative high-throughput screening tests each substance at several concentrations.)
Turning to `NCCO`, the “activity change, negative = cytotoxicity” value was 4.95% (inactive).

Regarding `Cc1cc(Cc2cc(C)cc(C(C)(C)C)c2O)c(O)c(C(C)(C)C)c1`, the Potency was 12.4 µM (active) and 21.9 µM (active). Regarding `CC(N)=O`, the “activity change, negative = cytotoxicity” value was 5.35% [at 200 µM] (inactive). As for `CCN(CC)CCOc1ccc(/C(=C(\Cl)c2ccccc2)c2ccccc2)cc1`, the Potency is 15.8 µM (active) and 10.7 µM (active). Regarding `COc1nc(C)nc(Cl)c1NC1=NCCN1`, the “activity change, negative = cytotoxicity” value was 12.1% [at 35.3 µM] (inactive).

As to `COC(=O)[C@H]1[C@H]2C[C@@H]3c4[nH]c5cc(OC)ccc5c4CCN3C[C@H]2C[C@@H](OC(=O)c2cc(OC)c(OC)c(OC)c2)[C@@H]1OC`, the Potency entry was “inactive”. With `CC1COc2c(N3CCN(C)CC3)c(F)cc3c(=O)c(C(=O)O)cn1c23` (stereo not given), the “activity change, negative = cytotoxicity” value was 3.5% [at 35.3 µM] (inactive). Turning to `CN(C)c1ccc(C(=C2C=CC(=[N+](C)C)C=C2)c2ccccc2)cc1`, the Potency is 3.47 µM (active) and 2.39 µM (active) and 4.25 µM (active). On to `COc1cc(C(=S)N2CCOCC2)ccc1O`, for which the “activity change, negative = cytotoxicity” value was -1.49% [at 35.3 µM] (inactive). `CC(C)(c1ccccc1)c1ccc(Nc2ccc(C(C)(C)c3ccccc3)cc2)cc1`: the Potency result was “inactive”. For the compound `CC(COc1ccccc1)N(CCCl)Cc1ccccc1` (stereo not given), the Potency result is “inactive”. Regarding `CCn1cc(C(=O)O)c(=O)c2cc(F)c(N3CCNC(C)C3)c(F)c21` (stereo not given), the “activity change, negative = cytotoxicity” value is 6.85% [at 35.3 µM] (inactive). In the case of `C=C(C)C1CC=C(C)C(OC(C)=O)C1` (stereo not given), the Potency entry is “inactive”. With `CC[C@@H](N)CO`, the “activity change, negative = cytotoxicity” value is -11.5% (inactive). On to `CCOc1ccccc1C(N)=O`, for which the Potency entry was “inactive”.

As to `CC1=C(C=O)C(C)(C)CC=C1`, the “activity change, negative = cytotoxicity” value was 0.513% (inactive).

With `O=C1OC2(c3ccc(O)cc3Oc3cc(O)ccc32)c2ccccc21`, the Potency entry is “inactive”. Same read-out and setting: the figure for `CNCCC(Oc1ccc(C(F)(F)F)cc1)c1ccccc1` (stereo not given) is 27.2 µM (active) and 23.9 µM (active).

`Cc1occc(=O)c1OC(=O)C(C)C`: the “activity change, negative = cytotoxicity” value is -8.4% (inactive). Same read-out and setting: the figure for `Nc1ccc(O)cc1` is 5.91% [at 35.3 µM] (inactive). `CN(C)c1ccc2nc3ccc(=[N+](C)C)cc-3sc2c1`: the Potency result is “inactive”. For the compound `CCCCCCCCCCCC[N+](C)(C)C`, the Potency was 54.8 µM (active) and 54.9 µM (active) and 49 µM (active). As to `CCc1ccc(C(c2ccc(CC)cc2)C(Cl)Cl)cc1`, the Potency was 35.2 µM (active). The same measure, in the same setting: to `CCC(C)(C)C(=O)O[C@H]1C[C@@H](C)C=C2C=C[C@H](C)[C@H](CC[C@@H]3C[C@@H](O)CC(=O)O3)[C@H]21` belongs 12 µM (active); to `CC(C)CCCCCCc1ccc(O)cc1`, 5.59 µM (active) and 38.9 µM (active). With `CCOc1ccc2c(c1)C(C)=CC(C)(C)N2`, the “activity change, negative = cytotoxicity” value was -13.2% (inactive). With `Cc1cccc2n[nH]nc12`, the Potency result is “inactive”. For the compound `COc1ccc(CCN2CCC(Nc3nc4ccccc4n3Cc3ccc(F)cc3)CC2)cc1`, the Potency was 8.9 µM (active) and 21.3 µM (active).

For `OCCOCCN1CCN(C(c2ccccc2)c2ccc(Cl)cc2)CC1` (stereo not given), the Potency is 21.6 µM (active). Take `CCc1cc(C(C)(C)C)c(O)c(C(C)(C)C)c1`: the Potency entry was “inactive”. For `CC(C)(C)c1ccccc1`, the “activity change, negative = cytotoxicity” value was 1.18% (inactive).

With `O=C(O)c1cn(-c2ccc(F)cc2)c2cc(N3CCNCC3)c(F)cc2c1=O`, the Potency entry is “inactive”. On the same count and under the same terms, the entry for `CC(=O)OCCOCCOCCOC(C)=O` is “inactive”; for `O=C(Oc1ccccc1)c1ccccc1O` it is “inactive”. On the same count and under the same terms, to `Cc1ccnc2c1NC(=O)c1cccnc1N2C1CC1` belongs “inactive”. Regarding `BrC1CCC(Br)C(Br)CCC(Br)C(Br)CCC1Br` (stereo not given), the Potency was 15.4 µM (active) and 18.5 µM (active). Take `O=C(O)CP(=O)(O)O`: the “activity change, negative = cytotoxicity” value is -28.9% [at 35.3 µM] (inactive).

For `CC(C)(C)c1cc(C(C)(C)C)c(O)c(C(C)(C)C)c1`, the Potency entry was “inactive”.

Turning to `Cc1c2oc3c(C)ccc(C(=O)N[C@@H]4C(=O)N[C@H](C(C)C)C(=O)N5CCC[C@H]5C(=O)N(C)CC(=O)N(C)[C@@H](C(C)C)C(=O)O[C@@H]4C)c3nc-2c(C(=O)N[C@@H]2C(=O)N[C@H](C(C)C)C(=O)N3CCC[C@H]3C(=O)N(C)CC(=O)N(C)[C@@H](C(C)C)C(=O)O[C@@H]2C)c(N)c1=O` (I: T[dV]P[Sar][NMeV] / II: T[dV]P[Sar][NMeV]; ester I:1-I:C, II:1-II:C; linker I:N-II:N via Actinocin(9to1)), the Potency entry is “inactive”.

For `COc1ccc(Cc2cnc(N)nc2N)cc1OC`, the “activity change, negative = cytotoxicity” value was 1.66% [at 35.3 µM] (inactive).
